tested on: VDR:RXRa (NR concentration 270 nM, RXRa partner concentration 90 nM); test: PBM binding z-score (relative to random genomic background probes); higher = stronger binding; sequences stand for … in GC…GCGATTGACAGCGTAGAATGAAGG
Experimental: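 Protein-binding microarray (Agilent 4x180K custom design, double-stranded 60-nt probes: 5' GC cap, 34-nt variable region, 24-nt constant primer region; full probe sequence given). Purified or IVT nuclear receptor:RXRα heterodimers (3:1 NR:RXRα, mostly 270:90 nM) or homodimers were incubated for 1 h in PBS with 2% milk and no ligand, then detected with Alexa488 antibodies. Fluorescence from o1-orientation probes (~5 replicates averaged) was converted to z-scores against 500 random hg19 background probes. Variable regions are seed direct-repeat (DR0–DR5) sites, all their single-nucleotide variants and half-site ablations.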

Sequence | PBM binding z-score
TCATATAGGTAATGGTGAAAGTCGAACGATATGA | 0.243
TCATATAGCTAAAAGGTGAAAGTCGGTGTGGTAA | 0.864
CGTCCAAGGTCAATGCTAGGTCCGTGAAAGCATT | 3.86
CGTCCAAGGTCATAGGTGGTCAGTGAAGACAGAT | 4.72
ACTCGGACGACAAAGGTCAGAGCTACGCCAGTGA | 2.76
CAAACTAGGTCACCGGCAGGTCAAAGTCCGCATG | 5.36
CGCACTAGGTCAGAACAGGACAGTGAAGGATGAT | 0.776
AGTCAAAGTTAAGGACGAGGTAACGTAAAGCACG | -0.131
TAGCCTAGGGCATTGGGCCAGTATAGTACGCATC | -0.414
CCTACCGGGCCAAAAAGGTCATTGATGCCGATAA | 5.13
CGTCCAAGGTCATAGGAGGCCAGTGAAGACAGAT | 4.93
GCTTACGGGTCAAAGGTTATCGCATGAATAGAAT | 5.72
CCTTACGGGTCACTGACAGGTTCTAGCATTTGGA | 3.36
AGAATGAGGTTATACGTAGATTAGGGAAGAAAGT | 1.44
TAGCCTAGGTCATTCAGGGCCCAGTATAGAAAGC | 2.8
AGCTCTAGGTAAAGTTCAGTGAAAGATCGATAGA | 1.08
CCCTACGGGTCACGAGGTTATAGCACGACGAGCG | 5.13
TCTTGGAGGACACGAAAGGTCAGAGCTCGACATC | 3.58
CCTATTAGTTGACCATAAGCGCAACCGAAGCTCG | 1.05
CGTCCAAGGTCAGAGAGGTCAGTGATTGCCGAGT | 7.23

Sequence | PBM binding z-score
CGTAGCAGGCCAGGGTCACTCAAGCATTTCGCTT | 2.59
AATACAGGGTCACTAGGCAAGAGTAGGTACGAAT | 3.97
CCAGACAGGTGAGAAGGTAACTCTGCCTCGATTA | -0.12
AGTCAAAGTTCATCGAGGTAACGTAAGATATGCT | 6.17
CCTAGTTGGTCAGGAGGTCTCACACCGGATATGA | 0.189
CTACCAAGGCGAACAAGGTCGTTGATTACTATTC | 2.59
ATCTCTAGGTAATAAGTTCAGTGAAAGAGAGGAC | 1.9
CGTCCAAGGTCATAGGAAGTCAGTGAAGACAGAT | 4.21
ATTATTAGTTGAGACGAGGGCAACCGATAGGTTG | 1.29
TCATATAGGTTAACAGGTGAAAGTCCGTAAGTTA | 2.04
ATACCAAGGTGATCGTGAGGTCGATGATACTAAC | 1.9
CTCGAAAGGTAGGTTGAGGTGAGTATACGGATAA | 0.309
TCTATTAGTTGAATAGGGCAACCGAAACAGCGGA | 0.6
ACTATTGGTTGACTTAGGGCAACCGATACGACGC | 0.175
AGAACGAGGGCACGCTGAGTAGATAGCAGAGTAG | 0.928
ATATGTAGGTTACATCCTGGTCATTCAGGCTATG | 0.956
TCTGCTAGCTCAACGATGGTCAGCTAATCTGCTA | -0.662
ACTTACGGGTCAACGAGGTTCTAGCACGCGTATA | 6.52
GATACAGCGTCAGCTAGAGGCCAGAGTATGGAAA | -0.922
CGGACTGGGGCATAAGGTTACCATAAGCCAGCCC | 0.33

Reference: the supplement of paper PMC6555819
